Source: PubChem BioAssay
Activity calls are given as the source filed them.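 The calls were made as follows, unless noted: active = compounds giving at least 50% inhibition in the cell-based MKP-3 phosphatase rescue imaging test; inactive = the rest.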

What was measured:
[1] = inhibitors of TNFa-induced NFkB p65 translocation, primary screen, imaging, HUVEC, MLSMR starter and 10KST1 sets (AID 438;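 active = inhibition above 20% together with a positive visual image hit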;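 also: compound added about 3h40 before a 20 min TNFalpha stimulation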;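 as to inhibition: signal is the nuclear over cytoplasmic p65 intensity ratio per well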); conditions: HUVEC TNFa-induced p65 nuclear translocation; cell count: measured here: nuclei count (cytotoxicity indicator), at 2.08 µM; inhibition: at 2 µM, stronger effect = higher value, 0% TNFa-plus-vehicle, 100% no-TNFa wells
[2] = reduction of polyQ htt aggregates in cells – imaging, exon1htt(103Q)mCFP cells, high-content imaging, primary screen (AID 483;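 active = visual image review flags a hit and inhibition of aggregation exceeds 20%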;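 also: compound exposure lasted 3 days before fixation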;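 as to nuclei count: percent of the per-plate median nuclei count of sample wells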); conditions: exon1htt(103Q)mCFP cell line, aggregate imaging, at 2 µM; inhibition of aggregation: stronger effect = higher value; nuclei count: measured here: cell count, toxicity
[3] = endothelial E-selectin expression blockers – imaging, HUVEC, immunofluorescence, MLSMR starter and 10KST1 sets, primary screen (AID 487;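 active = visually confirmed hit in the image check and inhibition above 20%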;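 as to inhibition: signal is fraction of cell area covered by stained E-selectin grains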;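 as to nuclei count: 100% = median nuclei count of all wells on the same plate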); conditions: HUVEC TNFalpha-induced E-selectin immunofluorescence imaging, at 2 µM; inhibition: stronger effect = higher value; nuclei count: measured here: cell number, toxicity
[4] = Primary imaging screen for DUSP6 inhibitors that restore phospho-Erk in transfected HeLa cells, chemical complementation (AID 609); conditions: HeLa MKP-3 transfected, phospho-Erk imaging KS statistic, at 10 µM, cells stimulated with TPA for 15 min;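 as to inhibition: phospho-Erk level distribution per well compared with pooled transfected vehicle control wells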
[5] = biological target: Dual specificity protein phosphatase 6 (Homo sapiens) (UniProt Q16828); assay: as above; conditions: HeLa MKP-3 transfected, phospho-Erk imaging KS statistic; at 10 µM; stronger effect = higher value; cells stimulated with TPA for 15 min
Chain of Dual specificity protein phosphatase 6 (Homo sapiens) (Q16828 whole entry, looked up): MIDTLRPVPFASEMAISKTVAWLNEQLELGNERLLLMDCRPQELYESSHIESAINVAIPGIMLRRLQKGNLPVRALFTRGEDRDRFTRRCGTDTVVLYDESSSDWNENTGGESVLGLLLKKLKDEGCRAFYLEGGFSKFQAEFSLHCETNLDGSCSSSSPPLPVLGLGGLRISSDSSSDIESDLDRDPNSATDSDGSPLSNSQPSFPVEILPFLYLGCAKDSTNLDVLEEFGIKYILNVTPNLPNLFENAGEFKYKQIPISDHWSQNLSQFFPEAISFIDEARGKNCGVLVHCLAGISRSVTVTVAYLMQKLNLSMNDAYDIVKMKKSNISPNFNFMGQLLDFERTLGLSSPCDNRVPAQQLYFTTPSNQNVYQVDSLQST

[6] = biological target: Voltage-gated potassium channel subunit beta-2 (Rattus norvegicus) (UniProt P62483); assay: inhibitors of rat Kvbeta2 reductase activity – biochemical, NADPH fluorescence, primary screen (AID 622;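 active = fluorescence slope higher than the sample average by over 3 SD, cut at about -0.22 in these data, passing the limit was not always enough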;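 also: slope of raw intensity against log time taken from 70 to 1610 s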); conditions: recombinant KvBeta, 4-cyanobenzaldehyde reduction, at 10 µM, stronger effect = higher value
Chain of Voltage-gated potassium channel subunit beta-2 (Rattus norvegicus) (P62483 whole entry, looked up): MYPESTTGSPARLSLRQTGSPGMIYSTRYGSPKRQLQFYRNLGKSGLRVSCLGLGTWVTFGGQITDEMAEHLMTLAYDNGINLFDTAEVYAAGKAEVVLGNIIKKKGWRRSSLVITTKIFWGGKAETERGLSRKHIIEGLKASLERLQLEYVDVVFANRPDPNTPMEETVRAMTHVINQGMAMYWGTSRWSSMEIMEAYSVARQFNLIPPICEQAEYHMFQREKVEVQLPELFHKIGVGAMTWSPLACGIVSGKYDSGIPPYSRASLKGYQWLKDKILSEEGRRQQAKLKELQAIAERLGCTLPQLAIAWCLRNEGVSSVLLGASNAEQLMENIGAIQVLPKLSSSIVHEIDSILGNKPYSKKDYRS

[7] = biological target: Voltage-gated potassium channel subunit beta-2 (Rattus norvegicus) (UniProt P62483); assay: enhancers of rat Kvbeta2 NADPH turnover – biochemical, NADPH fluorescence, primary screen (AID 623;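 active = NADPH fluorescence slope more negative than the mean of all samples by about 3 SD, 99.7% confidence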;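 also: fluorescence intensity change per second fitted from 20 to 320 s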); conditions: Recombinant KvBeta, NADPH fluorescence decrease slope, 10 min; at 10 µM; stronger effect = lower value
[8] = biological target: Alpha-2C adrenergic receptor (Homo sapiens) (UniProt P18825); assay: compounds altering alpha2C-coupled GIRK flux – cell-based, HEK293 alpha2C/GIRK1/2, thallium flux, primary screen (AID 624;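 active = fluorescence slope after compound addition differing from the mean of all screened samples at 99.7% confidence, in either direction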;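 also: slope of fluorescence ratio to pre-addition baseline per second over 15 to 24 s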); conditions: thallium flux BTC fluorescence, at 10 µM, actives lie on both sides
Chain of Alpha-2C adrenergic receptor (Homo sapiens) (P18825 whole entry, looked up): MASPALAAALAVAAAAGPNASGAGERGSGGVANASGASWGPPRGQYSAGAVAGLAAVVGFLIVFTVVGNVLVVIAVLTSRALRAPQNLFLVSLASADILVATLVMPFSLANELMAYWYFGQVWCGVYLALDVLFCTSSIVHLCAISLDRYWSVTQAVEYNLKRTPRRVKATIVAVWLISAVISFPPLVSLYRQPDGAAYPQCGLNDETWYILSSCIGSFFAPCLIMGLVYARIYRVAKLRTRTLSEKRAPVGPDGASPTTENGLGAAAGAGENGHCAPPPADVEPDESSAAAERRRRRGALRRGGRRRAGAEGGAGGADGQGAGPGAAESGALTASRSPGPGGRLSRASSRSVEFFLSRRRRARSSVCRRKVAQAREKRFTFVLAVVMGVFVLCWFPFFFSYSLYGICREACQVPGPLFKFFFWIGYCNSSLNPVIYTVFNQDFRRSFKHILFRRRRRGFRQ

[9] = inhibitors of larval lipid processing in zebrafish, primary screen, whole organism, PED6 fluorescence, gall bladder and intestine (AID 686;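 active = a full or partial loss of lipid-probe fluorescence in the fish gall bladder, intestine or both, judged by eye; inactive = no fluorescence loss, or compound toxic to the fish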;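 also: larvae 5 to 7 days old with five fish per well; signal comes from phospholipase A2 cleavage of quenched PED6 carried via bile; overnight exposure to compound and PED6 before scoring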); conditions: Zebrafish larvae PED6 lipid processing, fluorescence scoring; screened at 20 µM (by protocol)
[10] = loss of swimming-algae plug formation – whole organism, Chlamydomonas reinhardtii, WT vs cilia-less mutant, absorbance, 96-well, primary screen (AID 463189;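 active = inhibition at or above 50% relative to wild type and mutant plate controls; inactive = inhibition below 50%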;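 also: 0% = wild type cc124 cells in DMSO and 100% = ciliumless bld1 mutant cells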); conditions: Chlamydomonas reinhardtii gravitaxis, OD600 absorbance, 2 days; at 10 µM; stronger effect = higher value
[11] = blockers of RIG-like receptor reporter activation – cell-based, Sendai virus stimulus, luciferase, 10K MLSCN set, TLR/RLR signaling modifier project, primary screen (AID 602276;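 active = inhibition at or above 50% at 10 µM; inactive = inhibition below 50%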;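 also: firefly luciferase from ISG56 promoter only with Renilla not read in this screen; 0% = Sendai virus plus DMSO and 100% = medium plus DMSO without virus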); conditions: HEK293 RL24 IRF3 luciferase reporter, at 10 µM, stronger effect = higher value
[12] = TLR3 IRF3 reporter activation blockers – cell-based, poly I:C stimulus, luciferase, 10K MLSCN set, primary screen (AID 602277;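 active = inhibition of the reporter signal at or above 50%; inactive = inhibition below 50%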); conditions: HEK293-TLR3 RL24 IRF3 luciferase reporter, at 10 µM, stronger effect = higher value
[13] = biological target: Muscarinic acetylcholine receptor M4 (Homo sapiens) (UniProt P08173); assay: M4-linked GIRK flux change, two-sided – cell-based, HEK293 M4/GIRK, thallium flux, BTC-AM, M4 allosteric agonist project, primary screen (AID 625;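 active = fluorescence slope after compound addition differing from the mean of all tested samples at 99.7% confidence, mostly higher but some lower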;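 also: thallium influx through GIRK channels coupled to M4 in HEK293 cells with BTC-AM dye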); conditions: at 10 µM, actives lie on both sides
Chain of Muscarinic acetylcholine receptor M4 (Homo sapiens) (P08173 whole entry, looked up): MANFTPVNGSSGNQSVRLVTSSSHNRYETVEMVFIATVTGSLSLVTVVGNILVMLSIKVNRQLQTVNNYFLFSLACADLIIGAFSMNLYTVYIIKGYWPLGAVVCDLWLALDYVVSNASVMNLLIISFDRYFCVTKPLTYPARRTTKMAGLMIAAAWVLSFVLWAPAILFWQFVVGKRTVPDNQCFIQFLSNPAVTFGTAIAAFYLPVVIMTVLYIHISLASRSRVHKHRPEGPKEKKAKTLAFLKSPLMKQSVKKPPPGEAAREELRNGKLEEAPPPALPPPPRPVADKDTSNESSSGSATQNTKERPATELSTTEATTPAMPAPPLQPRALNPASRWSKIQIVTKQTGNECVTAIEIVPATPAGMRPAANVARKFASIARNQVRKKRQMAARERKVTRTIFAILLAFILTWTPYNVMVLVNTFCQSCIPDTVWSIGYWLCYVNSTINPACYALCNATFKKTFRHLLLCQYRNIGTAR

[14] = measured here: cell density z-score
[15] = measured here: nuclear c-Myc green intensity z-score
[16] = measured here: nuclear pErk red intensity z-score, stronger effect = higher value

| Structure (SMILES) | cell count [1] | inhibition [1] | inhibition of aggregation [2] | nuclei count [2] [%] | inhibition [3] | nuclei count [3] [%] | z-score [4, 14] | z-score [4, 15] | z-score [4, 16] | inhibition [5] | fluorescence slope [6] | NADPH fluorescence slope [7] | slope [8] | outcome [9] | inhibition [10] | inhibition [11] | inhibition [12] | fluorescence slope [13] |
| --- | --- | --- | --- | --- | --- | --- | --- | --- | --- | --- | --- | --- | --- | --- | --- | --- | --- | --- |
| CCOC(=O)c1c(C(F)(F)C(F)(F)C(F)(F)C(F)(F)F)n[nH]c1C | 532 | -3.7% (inactive) | 10.3% (inactive) | 97.3 | -78.6% (inactive) | 128 | -0.312 | 0.0825 | -0.449 | 11.3% (inactive) | -0.521 (inactive) | -9.8e-05 (inactive) | 0.00424 (inactive) | inactive | 17.6% (inactive) | 17.2% (inactive) | 24.6% (inactive) | – |
| Cc1cccc(OCC(=O)N2CCC(N3CCCCCC3)CC2)c1 | 395 | -7.8% (inactive) | 17.2% (inactive) | 97.5 | -247% (inactive) | 128 | 1.59 | 1.35 | -0.179 | 5.57% (inactive) | -0.384 (inactive) | -4.7e-05 (inactive) | 0.00464 (inactive) | inactive | 17.1% (inactive) | -0.464% (inactive) | 3.84% (inactive) | – |
| COC1=CC(=O)CC(C)C12Oc1c(Cl)c(OC)cc(OC)c1C2=O (stereo not drawn) | 555 | -5% (inactive) | 6.9% (inactive) | 105 | -16.1% (inactive) | 122 | -1.48 | -1.27 | 1.79 | -8.38% (inactive) | -0.459 (inactive) | -3.3e-05 (inactive) | 0.00463 (inactive) | inactive | -7.52% (inactive) | 22.1% (inactive) | 38.6% (inactive) | – |
| Cc1cc(N2C(=O)C(=O)/C(=C(/O)c3ccc(F)cc3)C2c2ccc(F)cc2)no1 (stereo not drawn) | 430 | -7.1% (inactive) | 10.1% (inactive) | 60.9 | -108% (inactive) | 122 | -1.41 | 1.25 | 1.07 | 1.04% (inactive) | -0.407 (inactive) | -3.1e-05 (inactive) | 0.00571 (inactive) | inactive | 0.694% (inactive) | 14.8% (inactive) | 7.49% (inactive) | 0.0056 (inactive) |
| COc1ccc(OC)c(C2C(C#N)=C(N)Oc3cc(C)[nH]c(=O)c32)c1 (stereo not drawn) | 544 | -31.7% (inactive) | 19.9% (inactive) | 88.9 | -48.5% (inactive) | 122 | -0.908 | -1.31 | -0.529 | -7.86% (inactive) | -0.536 (inactive) | -5e-05 (inactive) | 0.00618 (inactive) | inactive | 15.7% (inactive) | 13.1% (inactive) | -12.4% (inactive) | – |
| CCCCOc1ccc(C(=O)Nn2cnnc2)cc1 | 491 | -0.8% (inactive) | 14.2% (inactive) | 96.9 | -83.6% (inactive) | 100 | -0.477 | -1.53 | -0.77 | -8.27% (inactive) | -0.32 (inactive) | -2.1e-05 (inactive) | 0.00306 (inactive) | inactive | 0.154% (inactive) | 9.75% (inactive) | 15.4% (inactive) | – |
| CC(C)OC(=O)C(CC(=O)O)NCc1ccccc1 (stereo not drawn) | 518 | -2% (inactive) | 15% (inactive) | 65.3 | -117% (inactive) | 118 | 0.414 | 0.989 | 0.212 | 1.75% (inactive) | -0.296 (inactive) | 2.8e-05 (inactive) | 0.00502 (inactive) | inactive | -6.73% (inactive) | 14.9% (inactive) | 20.3% (inactive) | – |
| NS(=O)(=O)c1cc2c(cc1Cl)NC(C(Cl)Cl)NS2(=O)=O (stereo not drawn) | 646 | -8.4% (inactive) | 4.9% (inactive) | 109 | -57% (inactive) | 134 | -1.31 | -0.533 | 1.7 | -4.44% (inactive) | -0.512 (inactive) | -2e-05 (inactive) | 0.00475 (inactive) | inactive | 3.47% (inactive) | 13.9% (inactive) | 35.5% (inactive) | – |
| Cc1noc(COc2ccccc2OCC(O)CNC(C)(C)C)n1 (stereo not drawn) | 623 | -11.7% (inactive) | 16.2% (inactive) | 89.4 | -52.1% (inactive) | 128 | -0.283 | 1.24 | 2.27 | -16.8% (inactive) | -0.496 (inactive) | -2.4e-05 (inactive) | 0.0046 (inactive) | inactive | -3.71% (inactive) | 16.2% (inactive) | 99.7% (active) | – |
| O=C(O)CN(c1ccccc1)C1SC(=O)NC1=O (stereo not drawn) | 606 | -0.1% (inactive) | 5.9% (inactive) | 107 | -50.9% (inactive) | 140 | -0.0323 | -0.911 | 0.397 | 16.1% (inactive) | -0.506 (inactive) | -3.4e-05 (inactive) | 0.00506 (inactive) | inactive | 31.8% (inactive) | 11.9% (inactive) | 13.7% (inactive) | – |
| Cc1nnc2n(Cc3ccccc3)c(=O)c3c4c(sc3n12)COC(C(C)C)C4 (stereo not drawn) | 511 | 9.8% (inactive) | 29.9% (inactive) | 80.8 | -54.8% (inactive) | 118 | 0.665 | -0.394 | -1.52 | -1.12% (inactive) | -0.46 (inactive) | -0.000365 (inactive) | 0.00653 (inactive) | inactive | 146% (active) | 11.6% (inactive) | 3.4% (inactive) | – |
